# In the library only some 3.4% were active in any assay of this set; here they are far more common.
# TEAD-YAP inh – TEAD-YAP interaction inhibition, primary screen, TEAD-YAP interaction inhibitor project, luminescence, HEK-TIYL cells; 640,000 tested, 1.4% active; inhibition, % at 9.12 µM; AID 1259422, 2018; TEAD-Gal4/YAP UAS-luciferase luminescence; in the data active = inhibition above about 32%
# GPR151 ag – activators of human GPR151, primary screen, cell-based, PathHunter beta-arrestin, luminescence; G-protein coupled receptor 151 (Homo sapiens), Q8TDV0; PathHunter beta-arrestin GPR151 cells; activation, % at 11.2 µM; 650,000 tested, 1% active; AID 1508602, 2020; in the data active = activation above about 4.9%
# Target sequence (Q8TDV0 whole entry, looked up): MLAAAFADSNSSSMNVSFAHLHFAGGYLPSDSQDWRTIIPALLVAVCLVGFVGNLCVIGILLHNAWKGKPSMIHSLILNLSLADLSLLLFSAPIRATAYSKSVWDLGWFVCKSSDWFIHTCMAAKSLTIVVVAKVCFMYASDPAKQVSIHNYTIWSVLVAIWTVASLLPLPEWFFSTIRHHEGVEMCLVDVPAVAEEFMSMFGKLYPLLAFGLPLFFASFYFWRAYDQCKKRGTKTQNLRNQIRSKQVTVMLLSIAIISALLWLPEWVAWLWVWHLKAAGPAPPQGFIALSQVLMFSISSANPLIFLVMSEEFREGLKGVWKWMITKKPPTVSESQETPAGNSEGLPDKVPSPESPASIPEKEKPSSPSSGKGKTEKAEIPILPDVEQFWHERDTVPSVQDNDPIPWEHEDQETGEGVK
# MITF primary – MITF inhibitors, primary screen, biochemical, AlphaScreen, human | Microphthalmia-associated transcription factor (Homo sapiens), O75030 | AlphaScreen MITF homodimerization, bead proximity signal | inhibition, % at 2.6 µM | 650,000 tested, 0.91% active; in the data active = inhibition above about 50%
# FBW7 activator – FBW7 E3 ligase activators, primary screen, biochemical, AlphaScreen, human; F-box/WD repeat-containing protein 7 (Homo sapiens), Q969H0; normalized activity (activation), % at 26.1 µM; 650,000 tested, 0.13% active; AlphaScreen FBW7–phospho-cyclin E peptide binding, activator screen; in the data active = normalized activity above about 1.9%;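 note: purified mutant Fbw7 with reduced substrate affinity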
# Numbers stand for hits; i = inactive.
SMILES,TEAD-YAP inh,GPR151 ag,MITF primary,FBW7 activator
CN1CCN(Cc2cc(=O)oc3ccc4ccccc4c23)CC1,i,i,i,i
Cc1ccc(C(=O)Nc2cccc(-c3nc4cc(C)cc(C)c4o3)c2)c(Cl)c1,i,i,i,i
CN(C)c1ccc(/C=C2\N=C(c3ccccc3F)N(c3ccc(O)cc3)C2=O)cc1,60,i,i,i
COc1cccc(-n2c(SCC(=O)Nc3ccc(C(C)C)cc3)nc3n[nH]c(C)c3c2=N)c1,36.9,i,i,i
COc1cc(NC(=O)c2ccc3nc(-c4ccc(N5CCN(C)CC5)cc4)sc3c2)cc(OC)c1OC,62,i,i,i
CCOc1ccc(NC(=O)c2cccc(OC)c2)c([N+](=O)[O-])c1,32.5,i,i,i
CC(C)N(CCNc1nc(Nc2nccc3ccccc23)nc2c1ncn2C(C)C)C(C)C,50.2,i,i,i
Cc1nc2ccccc2n1CC1CCN(S(=O)(=O)/C=C/c2ccccc2)CC1,33,i,i,i
COc1ccc(-c2c3cc(O)c(=O)cc-3oc3cc(O)c(O)cc23)cc1C,i,i,109,i
COc1ccc(/C=C2/N=C(c3ccc(Cl)c(Cl)c3)OC2=O)cc1OC(C)=O,i,i,i,i
COC(=O)c1c(NC(=O)c2nc3ccccc3s2)sc2c1CC(C)(C)NC2(C)C,i,i,i,i
O=C(c1c(F)cccc1Cl)N1CCN(c2ccc(Nc3cccnc3)nn2)CC1,i,i,i,i
COc1cccc(-c2cc(C(=O)Nc3cc(OC)c(OC)c(OC)c3)on2)c1,42,i,i,i
O=C(Cc1cn(-c2ccc(Nc3ccc(N4CCOCC4)cc3)nn2)c2ccccc12)NC1CC1,i,i,i,i
O=C1CCN(Cc2ccoc2)CCN1Cc1cccc(C(F)(F)F)c1,i,i,i,i
CCOc1cc(/C=N/NC(=O)Cn2c(-c3nonc3N)nc3ccccc32)ccc1O,46,i,i,i
Oc1ccccc1-c1cc(-c2ccccc2)no1,i,i,i,i
COc1cc(OC)cc(C(=O)N/N=C(\C)CC(=O)Nc2cccc(C)c2C)c1,50,i,i,i
COc1ccc(-c2nc(NCCN3CCOCC3)c3ncn(-c4ccccc4)c3n2)cc1,47,i,i,i
O=C1CCCN1CCCNc1nc(Nc2cnccn2)nc2c1ncn2-c1ccsc1,75,i,i,i
Cc1nn(C)c(C)c1C(C)N(C)Cc1ccc(C(=O)NCc2ccccc2Cl)c(=O)[nH]1 (stereo not drawn),i,i,i,i
O=C1CSC(c2ccccc2)N1c1ccc2ccccc2c1 (stereo not drawn),i,i,i,i
Cc1ccc(NC(=O)c2cc3c(=O)n4cccc(C)c4nc3n2C)cc1Cl,i,i,i,i
O=c1c(CN2CCN(Cc3ccc4c(c3)OCO4)CC2)coc2ccccc12,57,i,i,i
COc1ccc2c(c1)CC(C(=O)Nc1cc3cc(-c4ccncc4)ccc3cn1)CO2 (stereo not drawn),59,i,i,i
SMILES,TEAD-YAP inh,GPR151 ag,MITF primary,FBW7 activator
Cc1c(C(=O)OCc2ccccc2)[nH]c2c1C(=O)CC(c1ccco1)C2 (stereo not drawn),56.8,i,i,i
COCCN1C(=O)c2ccccc2C(C(=O)N2CCCC2)C1c1ccc(F)cc1 (stereo not drawn),i,i,i,i
c1ccc(Oc2nc(NCCN3CCOCC3)c3ncn(-c4ccccc4)c3n2)cc1,34,i,i,i
Cc1cc(Cl)c(S(N)(=O)=O)cc1OCC(=O)NC1CCCCC1,i,i,i,i
CCOc1ccc(-c2nc(-c3ccccc3)no2)cc1,62,i,i,i
COC(=O)c1cc2cccc(OC)c2oc1=O,i,i,i,i
COc1cccc(NC(=O)c2oc3ccc4c(c3c2C)C(=O)CC(C)(C)O4)c1,92,i,i,i
Cc1ccc(N(C(=O)C(Cl)(Cl)Cl)C2C=CS(=O)(=O)C2)cc1 (stereo not drawn),i,i,i,i
c1cc(-c2cncc(N3CCOCC3)c2)nc(Nc2ccc(-c3cnn(CCN4CCOCC4)c3)cc2)n1,96,i,i,i
COCCNC(=O)/C(C#N)=C/c1c(Oc2cc(C)cc(C)c2)nc2c(C)cccn2c1=O,i,i,i,i
CCC(C)(C)NC(=O)CN(C(=O)CCC(=O)Nc1ccccn1)C1CCCCC1,i,i,i,i
CCOc1ccc2nc(N3CCC(C(=O)Nc4ccc(OC)cc4)CC3)sc2c1,i,i,i,i
O=C(NNC(=O)c1ccccc1Br)c1ccc(Cl)cc1,i,i,i,i
NC(=O)Cn1c(=O)n(Cc2ccco2)c2ncccc21,i,i,i,i
